Assay results from PubChem BioAssay AID623870 (Broad Institute, 2012).
Hit rate of the full screen: of about 390,000 compounds, about 2,600 (0.67%) were called active.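 How the source made its calls: active means mean inhibition of replicates at least 50% and at least half of replicates each reaching 50%; inconclusive means half or more replicates reach 50% but mean below 50%; inactive means the rest.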 For the sample, actives were picked, then their nearest neighbours and some compounds at random.

target: Transforming acidic coiled-coil-containing protein 3 (Homo sapiens) (UniProt Q9Y6A5); assay: inhibitors of ARNT PAS-B binding to TACC3 – biochemical, AlphaScreen, single concentration, primary screen (AID 623870); details: AlphaScreen His-ARNT PAS-B/GST-TACC3 binding, luminescence; at 9.99 µM; stronger effect = higher value; TACC3 fragment carries E629A point mutation;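 further: 0% = complete ARNT plus TACC3 wells and 100% = ARNT alone without TACC3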

| SMILES | inhibition |
| --- | --- |
| CCOC(=O)c1nn(-c2cccc(C)c2)cc1C(=O)c1ccccc1 | 25.6% (inactive) |
| C[C@@H]1CCCCO[C@H](CN(C)Cc2ccc(Cl)c(Cl)c2)[C@H](C)CN([C@@H](C)CO)C(=O)c2cc(NC(=O)C3CCCCC3)ccc2O1 | -6.84% (inactive) |
| C[C@@H]1CN([C@@H](C)CO)C(=O)c2cccc(NC(=O)c3ccncc3)c2O[C@H]1CN(C)S(=O)(=O)c1ccc(F)cc1 | -8.57% (inactive) |
| CC[C@@H](C)[C@H](NC(=O)CCc1c(C)c2cc3c4c(oc3c(C)c2oc1=O)CCCC4)C(=O)O | -0.229% (inactive) |
| CCN(/N=C/c1ccccc1)c1cc(=O)n(C)c(=O)[nH]1 | 6.16% (active) |
| C[C@@H]1CCCCO[C@H](CN(C)C(=O)CCC(F)(F)F)[C@@H](C)CN([C@@H](C)CO)C(=O)c2cc(NC(=O)c3ccncc3)ccc2O1 | 11% (inactive) |
| O=C(O)C[C@@H]1C[C@@H]2c3cc(NC(=O)Nc4ccccc4)ccc3O[C@@H]2[C@H](CO)O1 | -4.96% (inactive) |
| Cc1ccsc1/C=N/NC(=O)Cc1cc(=O)[nH][nH]1 | 1.12% (inactive) |
| COc1ccc(CN(C)C[C@H]2Oc3c(NC(=O)c4ccncc4)cccc3C(=O)N([C@H](C)CO)C[C@@H]2C)cc1 | -4.67% (inactive) |
| N/C(=N\OC(=O)CCC1CCCCC1)c1ccccn1 | -3.39% (inactive) |
| O=C(C[C@H]1CC[C@H]2[C@@H](COC[C@@H](O)CN2Cc2ccccc2F)O1)NCc1ccccc1F | -10% (inactive) |
| O=C(Nc1nnc(-c2ccco2)o1)c1ccc(S(=O)(=O)N2CCOCC2)cc1 | 79.1% (active) |
| Cn1c(=NC(=O)c2ccc3c(c2)OCCO3)sc2cc(S(C)(=O)=O)ccc21 | -1.86% (inactive) |
| CCCn1nc(C(=O)OCc2nc(N)nc(Nc3ccccc3C)n2)c2ccccc2c1=O | 10.3% (inactive) |
| O=C(N/N=C/c1cccc2cccnc12)[C@H]1C[C@@H]1c1ccccc1 | 73.3% (active) |
| COc1cccc(S(=O)(=O)N[C@H]2CC[C@H](CCN)O[C@H]2CO)c1 | 0.015% (inactive) |
| C[C@H](CO)N1C[C@H](C)[C@H](CN(C)C(=O)c2cnccn2)Oc2cc(C3=CCCC3)ccc2S1(=O)=O | 1.21% (inactive) |
| C[C@H](CO)N1C[C@H](C)[C@H](CN(C)CC2CC2)OCCCC[C@H](C)Oc2ccc(NS(=O)(=O)c3cccs3)cc2C1=O | -8.86% (inactive) |
